In PubChem BioAssay (EPA / NIEHS) one finds AC50 and outcome data, which are given here for 23 molecules.

Several values for one entry are separate records, joined by “and”; a condition that tells them apart may be missing. Equal values may be shown once. Results filed as inconclusive are left out. Activity calls are given as the source filed them. The calls were made as follows: active = hit-call score of the fitted dose curve at least 0.9, where 1 is the maximum; inconclusive = response in the unintended direction; inactive = score below 0.9.

human Androgen Receptor (AR), AR (gene 367), sequence (P10275 whole entry, looked up): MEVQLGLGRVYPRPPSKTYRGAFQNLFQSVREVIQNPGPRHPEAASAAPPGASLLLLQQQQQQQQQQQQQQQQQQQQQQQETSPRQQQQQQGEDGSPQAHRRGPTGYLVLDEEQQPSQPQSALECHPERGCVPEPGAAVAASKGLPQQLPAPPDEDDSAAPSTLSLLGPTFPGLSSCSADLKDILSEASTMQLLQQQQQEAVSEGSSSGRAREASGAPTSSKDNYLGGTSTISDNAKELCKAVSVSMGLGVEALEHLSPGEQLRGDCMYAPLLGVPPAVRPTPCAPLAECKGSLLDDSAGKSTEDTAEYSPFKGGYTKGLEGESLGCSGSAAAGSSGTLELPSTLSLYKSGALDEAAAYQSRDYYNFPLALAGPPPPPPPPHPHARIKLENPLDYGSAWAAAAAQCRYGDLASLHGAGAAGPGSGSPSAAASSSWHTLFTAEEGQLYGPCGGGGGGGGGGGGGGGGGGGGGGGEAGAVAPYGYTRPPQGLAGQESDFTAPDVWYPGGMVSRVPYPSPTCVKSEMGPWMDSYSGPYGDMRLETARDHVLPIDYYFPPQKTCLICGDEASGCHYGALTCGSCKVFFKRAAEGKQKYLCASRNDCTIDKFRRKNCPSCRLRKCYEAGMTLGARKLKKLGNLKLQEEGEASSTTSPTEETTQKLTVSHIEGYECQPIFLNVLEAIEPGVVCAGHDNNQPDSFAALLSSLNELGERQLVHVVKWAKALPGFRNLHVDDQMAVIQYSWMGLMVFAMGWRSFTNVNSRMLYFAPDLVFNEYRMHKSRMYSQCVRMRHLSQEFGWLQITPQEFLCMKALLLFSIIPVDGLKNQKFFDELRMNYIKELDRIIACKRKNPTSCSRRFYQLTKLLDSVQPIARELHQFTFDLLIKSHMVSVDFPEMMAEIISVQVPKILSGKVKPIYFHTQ
human Peripheral-type Benzodiazepine Receptor (PBR), TSPO (gene 706), sequence (P30536 whole entry, looked up): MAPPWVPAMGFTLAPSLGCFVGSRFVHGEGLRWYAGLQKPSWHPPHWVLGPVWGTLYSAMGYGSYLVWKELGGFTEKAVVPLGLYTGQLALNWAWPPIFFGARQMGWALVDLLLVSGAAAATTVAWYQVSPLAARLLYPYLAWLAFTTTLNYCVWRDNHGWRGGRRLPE
rat Gamma-Aminobutyric Acid Type A Receptor BDZ, alpha 6 site (GABARa6), Gabra6 (gene 29708), sequence (P30191 whole entry, looked up): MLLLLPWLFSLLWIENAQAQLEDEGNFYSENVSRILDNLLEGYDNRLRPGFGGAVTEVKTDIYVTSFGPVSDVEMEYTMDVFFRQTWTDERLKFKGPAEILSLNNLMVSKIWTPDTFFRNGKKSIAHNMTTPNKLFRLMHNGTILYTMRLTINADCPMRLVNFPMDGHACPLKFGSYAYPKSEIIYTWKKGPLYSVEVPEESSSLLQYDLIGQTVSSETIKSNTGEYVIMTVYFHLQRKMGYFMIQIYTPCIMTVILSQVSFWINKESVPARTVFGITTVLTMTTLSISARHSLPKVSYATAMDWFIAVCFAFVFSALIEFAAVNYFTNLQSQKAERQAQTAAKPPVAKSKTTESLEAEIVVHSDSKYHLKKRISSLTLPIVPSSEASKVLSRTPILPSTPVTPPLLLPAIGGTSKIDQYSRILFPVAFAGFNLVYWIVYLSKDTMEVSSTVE

In the first test the target is human Peripheral-type Benzodiazepine Receptor (PBR), TSPO (gene 706) (UniProt P30536). Description: NVS_MP_hPBR: NovaScreen (NVS) Membrane Protein Assay for human Peripheral-type Benzodiazepine Receptor (PBR) (AID 2283331).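 Also: hits reduce radioligand binding relative to DMSO baseline.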 Put shortly:
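Scintillation counts of filter-bound radioligand served as read-out after 1 h chemical dosing of human colonic membrane preparations. Activity was scored as signal loss against DMSO; initial duplicates at 25 uM, confirmatory concentration series afterward.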
By AC50 is commonly meant the midpoint of the concentration-response curve, whichever way the signal moves. With `COc1cc(-c2ccc(N)c(OC)c2)ccc1N`, the AC50 was 19.4 µM (active).

As to `CC(C)(c1ccc(OCC2CO2)cc1)c1ccc(OCC2CO2)cc1` (configuration not stated), the AC50 was 7.73 µM (active).

`O=C1C(Cl)=C(Cl)C(=O)c2ccccc21`: the AC50 is 7.47 µM (active).

`Clc1ccc(COC(Cn2ccnc2)c2ccc(Cl)cc2Cl)cc1` (configuration not stated): the AC50 is 1.09 µM (active).

In the case of `c1cc[c]([Hg][c]2ccccc2)cc1`, the AC50 is 0.372 µM (active).

`CCC[CH2][Sn]([CH2]CCC)([CH2]CCC)[O]C(=O)c1ccccc1`: the concentration at half-maximal activity (AC50) is 5.59 µM (active).

Consider `COP(=S)(OC)Oc1ccc(Sc2ccc(OP(=S)(OC)OC)cc2)cc1`, for which the AC50 is 1.16 µM (active) and 16.9 µM (active).

Regarding `CC(C)CCCCCCOC(=O)c1ccccc1C(=O)OCCCCCCC(C)C`, the call was inactive.

Take `CCOC(=O)/C=C(C)/C=C/C[C@@H](C)CCCC(C)C`: the half-maximal activity concentration (AC50) is 33.2 µM (active).

Take `Oc1ccc(-c2ccccc2)cc1`: the half-maximal activity concentration (AC50) was 43.8 µM (active) and 13.8 µM (active).

Consider `COP(=S)(OC)Oc1c(Cl)cc(C)cc1Cl`, for which the AC50 is 9.23 µM (active).

For the molecule `COP(=S)(OC)Oc1ccc(S(=O)(=O)N(C)C)cc1`, the AC50 is 5.32 µM (active).

Regarding `CCOP(=S)(OCC)SCCS(=O)(=O)CC`, the concentration at half-maximal activity (AC50) was 30.7 µM (active).

`CCN1CCC2(CC1)COc1cc3c(cc12)N(C(=O)c1ccc(-c2ccc(-c4nnc(C)o4)cc2C)cc1)CC3`: the AC50 is 2.37 µM (active).

The next test concerns the target human Androgen Receptor (AR), AR (gene 367) (UniProt P10275). Description: NVS_NR_hAR: NovaScreen (NVS) Nuclear Receptor Binding Assay for human Androgen Receptor (AR) (AID 2283332). Put shortly:
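Radioligand competitive binding, scintillation read-out, in cell-free extract from LnCAP, measured 20 h after dosing. Screened first in duplicate at 25 uM, then concentration series for actives; activity fitted against DMSO.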
As for `CCN(CC)C(=O)Cl`, the outcome was inactive.

As to `Cl/C=C\C[N+]12CN3CN(CN(C3)C1)C2`, the call was inactive.

Turning to `COP(=S)(OC)Oc1ccc(Sc2ccc(OP(=S)(OC)OC)cc2)cc1`, the AC50 was 17.9 µM (active).

For `CC12CC1(C)C(=O)N(c1cc(Cl)cc(Cl)c1)C2=O` (configuration not stated), the concentration at half-maximal activity (AC50) is 17.1 nM (active) and 355 nM (active).

In the case of `N#CCCO`, the result was inactive.

Tested on in a further test: not listed separately
Nature of the test: NVS_IC_rCaBTZCHL: NovaScreen (NVS) Ion Channel Assay for Calcium Channel, Type L, Benzothiazepine Site (CaBTZCHL) (AID 2283337). Summed up:
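Competitive displacement of a site-specific radioligand from rat cortex membranes, measured as signal loss against DMSO baseline by filter radiodetection after 1.5 h. Single-point 25 uM primary screen.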
As for `Cn1sc(Cl)cc1=O`, the outcome was inactive.

As for `CCC(=O)C(CC(C)N(C)C)(c1ccccc1)c1ccccc1` (configuration not stated), the AC50 is 1.16 µM (active).

As for `COP(=S)(OC)Oc1ccc(Sc2ccc(OP(=S)(OC)OC)cc2)cc1`, the AC50 is 25 µM (active).

`O=Cc1cccc(Oc2ccccc2)c1`: the outcome was inactive.

For the molecule `CCN1CCC2(CC1)COc1cc3c(cc12)N(C(=O)c1ccc(-c2ccc(-c4nnc(C)o4)cc2C)cc1)CC3`, the half-maximal activity concentration (AC50) is 4.16 µM (active).

The next test concerns the target rat Gamma-Aminobutyric Acid Type A Receptor BDZ, alpha 6 site (GABARa6), Gabra6 (gene 29708) (UniProt P30191). Nature of the test: NVS_LGIC_rGABARa6: NovaScreen (NVS) Ligand-Gated Ion Channel Assay for rat Gamma-Aminobutyric Acid Type A Receptor BDZ, alpha 6 site (GABARa6) (AID 2283339). Put shortly:
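Rat cerebellar membranes; radioligand binding, filtration and scintillation counting, read 1 h after dosing. Single-concentration duplicate screen at 25 uM, then concentration-response up to 50 uM for actives; loss of signal fitted versus DMSO baseline.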
For `CN(C)N=O`, the outcome was inactive.

On to `Cn1sc(Cl)cc1=O`, for which the call was inactive.

As to `CCC(=O)c1ccccc1`, the call was inactive.
